Screens from PubChem.
HCMV inh = human cytomegalovirus inhibition | HFF cells, HCMV-luciferase reporter, 72 h; hits give low values | activity change, negative = inhibition, % at 57.5 µM | 4.5% of 410,000 active; in the data active = activity change below about -60%; inconclusive = no clear call, values can overlap the other calls; inactive = above about -39%; note: % is set by controls: 0 for no effect and ±100 for the full control effect
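HFF cells seeded 16 h at 37C, treated with compounds, infected with luciferase-reporter HCMV at MOI 1 PFU/cell; luciferase read at 72 h post infection, normalized to buffer-only and Salinomycin controls.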
Shiga toxin inh = inhibitors of Shiga toxin in Vero cells; 9.2% of 290,000 active; AID 2315; inhibition, % at 38.7 µM; Vero cells, Shiga toxin protein synthesis inhibition reporter; in the data active = inhibition mostly above about 28%, no sharp cut-off; inactive = mostly below about 43%; note: 0% is about no effect
HCV inh = inhibitors of hepatitis C virus infection; Huh7.5.1 HCVcc-Cre infection, luciferase reporter, 44 h; 3.4% of 340,000 active; AID 651820; Potency, µM (series often up to 41.8 µM), without a hit: at the top dose activity change, negative = inhibition, most hits filed as inhibitors; note: potency is the fitted concentration of half-maximal effect; % is set by controls: 0 for no effect and ±100 for the full control effect
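HCVcc-Cre virus at an moi near 0.5 was added right after compound to cells cultured 4 h from seeding (1,000 cells/well). Luciferase activity was determined 44 h later, 15 min after substrate addition at RT.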
Pf growth 48h = inhibits P. falciparum growth in the first generation, 48 h; 5.9% of 310,000 active; P. falciparum luciferase growth in erythrocytes, 48 h; Potency, µM (series often up to 28.7 µM), inactives show at the top dose activity change, negative = inhibition, usual class: inhibitors; AID 504832; note: potency is the fitted concentration of half-maximal effect; % is set by controls: 0 for no effect and ±100 for the full control effect
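Parasite viability was followed by luminescence of a genomically integrated firefly luciferase. Cultures held 0.1% parasitemia at 2% hematocrit (final), incubated under 5% CO2 at 37 C.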
Cycloheximide cs = affects cycloheximide protein synthesis inhibition readout, counter-screen; 12% of 300,000 active; AID 2314; max response, %; cell reporter, cycloheximide protein synthesis inhibition counterscreen; in the data active = max response mostly above about 13%, no sharp cut-off; inactive = mostly below about 14%; note: read at 38.3 µM for the half of the compounds with a filed dose; 0% is about no effect
Pf growth 96h = P. falciparum growth inhibition at 96 hour, primary screen for plastid delayed-death inhibitors; Potency, µM (highest dose often 28.7 µM), for the others: at the top dose activity change, negative = inhibition, hits mostly inhibitors; AID 504834; 6.9% of 320,000 active; P. falciparum luciferase reporter growth, 96 h; note: potency is the fitted concentration of half-maximal effect; % is set by controls: 0 for no effect and ±100 for the full control effect
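Cell-based qHTS: luciferase-tagged P. falciparum in erythrocytes (2% hematocrit, 0.05% parasitemia final) incubated with compounds for 96 hours, 37 C, 5% CO2; luciferase detection reagent then added and luminescence measured.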
* = called active by the depositor; i = inactive; ? = inconclusive; · = no result given. An excerpt weighted towards active compounds, which were near 21% of everything screened. Unless noted, calls come from the whole dose curve; as a rule, active = well fitted inhibition curve with a large enough effect; inconclusive = small, poorly fitted or top-dose-only effect, or another doubt; inactive = no such curve, though single readings can be large or run the other way.

SMILES	HCMV inh	Shiga toxin inh	HCV inh	Pf growth 48h	Cycloheximide cs	Pf growth 96h
Cc1c(C(=O)NCc2cccc([N+](=O)[O-])c2)sc(=O)n1Cc1cccc(F)c1	-61.2*	·	·	·	·	·
COc1ccc(NC(=O)CC2C(=O)N(c3ccccc3)C(=O)N2C2CCCCC2)cc1 (stereo unspecified)	-4.3	·	·	·	·	·
O=C(CSc1cn(CC(=O)N2CCCCCC2)c2ccccc12)Nc1ccccc1F	-37.8	·	·	·	·	·
CS(=O)(=O)N(CC(=O)Nc1ccccc1F)C1CCCCC1	18.4	·	7.3%	26.0%	-1.8	175.4%
CN1CCN(C(=O)CN2C(=O)NC(C)(c3ccc4ccccc4c3)C2=O)CC1 (stereo unspecified)	?	·	-16.3%	9.2%	·	?
O=S1(=O)NCC23CCC(CC21)O3 (stereo unspecified)	·	-15.0	·	·	4.8	·
Clc1cccc(C(c2ccc3nc[nH]c3c2)n2ccnc2)c1 (stereo unspecified)	·	·	·	13.5µM*	·	5.36µM*
C#CCSc1nnc(-c2ccc(C)cc2)o1	17.6	73.2*	5.2%	i	39.2*	1.17µM*
CC(=O)Nc1ccc(NC(=O)CNC(=O)c2sc3ccccc3c2Cl)cc1	40.6	·	12.7%	0.9%	·	39.2%
O=C(O)C1C2C=CC(O2)C1C(=O)Nc1ccccc1C(F)(F)F (stereo unspecified)	44.6	2.0	-19.3%	·	6.3	-2.1%
CCSc1nc(N)nc2c1ncn2C1OC(CO)C(O)C1O (stereo unspecified)	3.0	·	-2.3%	·	·	·
Cc1cc(C)n(CC(C)NC(=O)c2cc(COc3c(F)cccc3F)on2)n1 (stereo unspecified)	9.2	-10.9	-5.7%	-9.8%	4.7	i
NC(=O)c1ccc(NC(=S)NCc2ccco2)cc1	6.4	38.6	18.7%	21.4%	11.1*	11.7µM*
Cc1ccccc1C(=O)c1cccn1CC(=O)NCc1ccc2c(c1)OCO2	33.1	50.9	-26.3%	15.8%	22.9*	?
Oc1ccc(C[C@H]2CNC(=S)N2C[C@H]2CCCN2C[C@H](Cc2ccccc2)N2C[C@H](Cc3ccccc3)N(CC3CCCCC3)C2=S)cc1	-16.9	·	·	·	·	·
COCCNc1ncnc2c1ncn2[C@H]1CN(Cc2ccncc2)C[C@@H](CO)O1	-16.2	·	·	·	·	·
O=[N+]([O-])c1ccc(/C([O-])=C(/C(=S)NCc2ccco2)[n+]2ccccc2)cc1	-61.0*	0.9	-9.0%	22.7%	-2.6	7.0%
COc1ccc(NC(=O)C2CCCN(c3cc(C)nc4ncnn34)C2)cc1 (stereo unspecified)	-34.5	-14.2	-47.5%	18.6%	-1.0	?
COc1cc(/C(C)=N/Nc2ccc(C(=O)O)cc2)cc(OC)c1OC	33.7	171.1*	12.8%	146.0%	70.5*	-12.1%
CC(=O)Nc1ccc(C=C(C(C)=O)C(C)=O)cc1	8.0	2.9	18.4%	-2.6%	-1.2	15.2%
CCn1cc(C(=O)NCCc2ccccc2)c(=O)c2cc(F)c(N3CCN(C)CC3)cc21	35.0	11.4	10µM*	10.4µM*	13.4*	?
COc1cccc(C(=O)NCCSCc2c(F)cccc2Cl)c1	9.6	·	3.8%	41.8%	22.3*	?
CCC1C/C(=C\c2cc(OC)c(OC)cc2OC)C(=O)/C(=C/c2cc(OC)c(OC)cc2OC)C1 (stereo unspecified)	·	-4.1	7.08µM*	5.22µM*	3.5	?
Cc1ccc(/C([O-])=C(/C(=S)NCc2ccco2)[n+]2ccccc2)cc1	·	-12.3	·	·	-1.4	?
COc1ccc(F)cc1-c1cc(C(=O)NCc2ccc(F)cc2)[nH]n1	-27.8	·	·	·	·	·
SMILES	HCMV inh	Shiga toxin inh	HCV inh	Pf growth 48h	Cycloheximide cs	Pf growth 96h
Cc1ccc(-c2c[n+]3c(n2-c2ccccc2)SCC3)cc1	-73.3*	6.2	?	?	-2.3	?
Cc1ccc(-c2cc(C(=O)N3CCN(C(=O)c4ccco4)CC3)no2)cc1	30.6	21.8	-11.7%	-4.5%	6.6	·
COc1ccc(CCNC(=O)C23CCC(C)(C(=O)O2)C3(C)C)cc1OC (stereo unspecified)	16.2	-5.3	13.2%	2.1%	-1.1	?
Cc1cccc(CS(=O)(=O)c2ncc(Cl)c(C(=O)NCc3ccc4c(c3)OCO4)n2)c1	-77.8*	11.7	1.2%	6.8%	8.2	15.1%
Cc1ccc(C)c(OCCn2cc(/C=C(\C#N)C(=O)NCC3CCCO3)c3ccccc32)c1 (stereo unspecified)	5.8	-8.2	?	2.62µM*	-0.4	1.65µM*
O=c1nc2n(c3cc(Cl)c(S(=O)(=O)N4CCOCC4)cc13)CCCCC2	-9.0	12.3	-2.5%	-17.1%	-4.5	9.28µM*
Cc1cc(NC(=O)C(C)SCC(=O)N(C)Cc2c(F)cccc2Cl)no1 (stereo unspecified)	-15.6	·	-11.8%	·	·	·
O=C(NCCN1C(=O)S/C(=C\c2ccccc2F)C1=O)C1=COCCO1	?	·	?	12.4%	·	?
C=CCNC(=O)CN1CCC(NC(=O)c2ccco2)CC1	1.7	-10.9	1.3%	29.4%	-5.5	?
Cc1ccc(C(=O)Nc2c3c(nn2C(C)(C)C)CS(=O)(=O)C3)cc1[N+](=O)[O-]	26.0	-0.7	17.8%	0.4%	-6.8	?
O=C(N/N=C/c1ccc(F)cc1)c1cccc(NC(=O)c2ccccc2Cl)c1	-16.8	36.4*	?	-3.3%	20.5*	-5.7%
CN1CCC/C1=C1/C(=O)N(c2ccccc2)N=C1NC(=O)Nc1cccc(Cl)c1	-27.7	31.5	-0.2%	0.0%	-2.4	-10.2%
CCOC(=O)c1c(NC(=O)CSc2nccn2C)sc(C(=O)NC)c1C	22.1	·	10µM*	?	·	?
CCOc1ccc2ccccc2c1C1NC(=S)N(C)C(C)=C1C(=O)OC (stereo unspecified)	-13.9	27.3	-15.6%	?	-2.3	3.29µM*
O=C(Nc1ccc(Cl)cc1)c1ccco1	24.8	55.3	-10.5%	131.4%	33.5*	5.22µM*
Cc1c2ccccc2nc2c(F)c(NC(C)C)c(F)c(F)c12	37.3	55.4*	?	-26.6%	44.8*	3.4%
CC(=O)Nc1ccc(NC(=O)CSc2nccn2Cc2ccccc2)cc1	?	5.4	?	-0.3%	8.8	-10.3%
CCOc1ccc(/C(O)=C2/C(=O)C(=O)N(CCOCCO)C2c2cccnc2)cc1 (stereo unspecified)	-21.3	-5.8	7.9%	3.0%	1.9	0.8%
Cc1ccc(C(=O)COC(=O)C2C3C=CC(C3)C2C(=O)OCC(=O)c2ccc(C)c(C)c2)cc1C (stereo unspecified)	5.5	-19.9	?	?	0.9	1.17µM*
CC(=O)c1ccc(Nc2nc(C(N)Cc3ccc(Cl)cc3)cs2)cc1 (stereo unspecified)	15.6	·	·	·	·	·
Cc1ccc2[nH]cc(C(=O)NCc3cccs3)c(=O)c2c1	-8.4	-4.9	10µM*	?	9.5	-4.5%
O=C(O)C1CC(=O)N(CCc2ccc(F)cc2)C1 (stereo unspecified)	12.5	-3.5	11.8%	-2.4%	0.9	6.0%
Cc1ccc(CCNC(=O)CN2C(=O)COc3ccc(S(=O)(=O)N4CCCCCC4)cc32)cc1	1.2	·	·	·	·	·
COc1cccc2sc(NC(=O)CS(=O)(=O)c3ccc(C)cc3)nc12	0.0	·	·	·	·	·
COc1cc(C(=O)N(CCN(C)C)CC2CCCN(Cc3ccccc3F)C2)ccc1C (stereo unspecified)	-35.7	9.9	?	10.4µM*	-0.8	-16.9%
COc1cccc(CNC(=O)N2CCN(S(=O)(=O)c3ccc(C)cc3)CC2)c1	10.5	-4.5	17.9%	-3.4%	2.0	-18.9%
CCc1nnc2n1N=C(c1ccc(OC)cc1)CS2	160.6	-4.5	?	-26.2%	-3.1	?
CCOC(=O)C1CCCN(c2oc(-c3ccc(OC)cc3)nc2C#N)C1 (stereo unspecified)	-34.5	-11.3	-20.8%	?	-1.0	?
